Screening results as filed in PubChem.
Shown are actives, neighbours in structure and some others; about 5.4% of the full set was active somewhere.
FXN GAA850 act: FXN promoter activators, primary screen, cell-based, luciferase luminescence, HEK293 lucGAA850 | HEK293 lucGAA850 FXN promoter luciferase reporter, 24 h; percent of 10 µM SAHA response | activation, % at 6 µM | hit rate 0.56% among 360,000 | AID 540364, 2011;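 active = activation above the average of all compounds screened plus 3 SD, cutoff fixed separately per campaign, cut at about 7.5% in these data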
HSF1 inh: HSF1 inhibitors in luciferase reporter cells, primary screen, cell-based, NIH3T3, luminescence. NIH3T3-HGL HSE-luciferase, MG132-induced, luminescence 8 h; active compounds read low. activity change, negative = inhibition, % at 7.5 µM (by protocol). hit rate 0.77% among 300,000;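 active = more than half of replicate wells show activity change below -50%, luminescence cut by over half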;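 note: luciferase reports HSF-1 transcriptional activity via heat shock element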
HSF-1 act: HSF-1 activators, primary screen, NIH3T3-HGL cells, MG132 stress, luminescence, single point. NIH3T3-HGL HSF-1 luciferase reporter, 8 h; 100% = twice DMSO control signal. activation, % at 9 µM. hit rate 1.7% among 300,000. AID 504408, 2011;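 active = mean replicate activation of at least 50% with a set share of replicates each reaching 50%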
AHR act: AHR activators, primary screen, cell-based, luminescence, luciferase reporter, human; Aryl hydrocarbon receptor (Homo sapiens), P35869; AHR-responsive luciferase reporter cells; activation, % at 5 µM; hit rate 2.5% among 320,000; AID 2796, 2010; in the data active = activation above about 47%
NR0B1 inh: DAX1 (NR0B1) inhibitors, primary screen, cell-based, HEK293, Gal4-DAX1, luciferase luminescence; Nuclear receptor subfamily 0 group B member 1 (Homo sapiens), P51843; HEK293 Gal4-DAX1 luciferase reporter; inhibition, % at 6.75 µM; hit rate 0.99% among 340,000; AID 504766, 2011;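 active = inhibition above the mean over all tested compounds plus 3 SD, cut at about 4.2% in these data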;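 note: inhibition shows as a rise in luminescence from relieved DAX1 repression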
Target sequence (P51843 207-470 limits assumed): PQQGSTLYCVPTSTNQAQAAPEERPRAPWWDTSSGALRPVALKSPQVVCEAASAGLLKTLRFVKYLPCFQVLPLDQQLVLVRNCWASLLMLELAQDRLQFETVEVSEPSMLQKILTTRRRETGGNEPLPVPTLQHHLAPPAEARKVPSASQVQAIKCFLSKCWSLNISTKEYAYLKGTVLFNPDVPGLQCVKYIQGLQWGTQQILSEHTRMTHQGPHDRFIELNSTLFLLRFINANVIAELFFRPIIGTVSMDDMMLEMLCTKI
Large screens that a line does not name were inactive.

Cc1nnc(NC(=O)c2ccc3c(c2)OCO3)s1	none
CN(C)C(=O)OCC1COc2ccccc2O1 (stereo not given)	none
CCOC(=O)COc1ccc(Br)cc1/C=C\c1[nH]c(=O)[nH]c(=O)c1[N+](=O)[O-]	none
CCCCn1c(N)c(NCC)c(=O)[nH]c1=O	none (no result: HSF1 inh, HSF-1 act, AHR act)
N#C/C(=C/c1cn[nH]c1-c1ccc(Br)cc1)C(=O)O	none
COC(=O)C1=NN(C(=O)c2ccc(Cl)cc2)C(O)(c2ccccc2)C1 (stereo not given)	HSF-1 act 142
C=CC[C@@H]1Cc2c(Br)ccc(Br)c2[C@@H](CC=C)N1	HSF-1 act 60.6
COc1ccccc1N(C(=O)c1ccco1)C(C(=O)NC1CCCCC1)c1cc(OC)c(OC)c(OC)c1 (stereo not given)	none
CCCCC(=O)Nc1nc2c(OC)cc([N+](=O)[O-])cc2s1	none
CCc1c(C)nc(SCC(N)=O)c(C#N)c1C	none
CCN(c1ccccc1)S(=O)(=O)c1ccc(C(=O)N(CCN(C)C)c2nc3c(F)cc(F)cc3s2)cc1	none (no result: FXN GAA850 act, NR0B1 inh)
CN(Cc1ccccc1)C(=O)C1CCCN(Cc2cccc(Cl)c2)C1 (stereo not given)	none
COc1cc2c(cc1NC(=O)COc1ccccc1OC)oc1ccccc12	none
Cc1ccc(Sc2ccc(NC(=O)CCl)cc2)c(C)c1	HSF-1 act 76 (no result: FXN GAA850 act, NR0B1 inh)
COc1cc2c(cc1NC(=O)COC(=O)[C@@H](NS(=O)(=O)c1ccccc1)C(C)C)oc1ccccc12	HSF-1 act 89.6
Cc1cccc(-c2ccc3c(c2)C2CC3CCN2Cc2ccc3c(c2)OCO3)c1 (stereo not given)	none (no result: HSF1 inh, HSF-1 act, AHR act)
CC(=O)c1ccc(-n2c(-c3cc(-c4ccco4)[nH]n3)n[nH]c2=S)cc1	NR0B1 inh 5.6
CC(=O)c1cccc(NC(=S)N2CCN(CCN3C(=O)c4cccc5cccc(c45)C3=O)CC2)c1	none
O=C(NCCCN1CCCC(O)C1)c1cc(COc2ccc(F)cc2F)on1 (stereo not given)	none
Cc1ccc(C(=O)NC2CCCCC2)cc1S(=O)(=O)N1CCCC1	none
O=C(NCc1ccc(F)cc1)C1CCCN(S(=O)(=O)c2cccc3nsnc23)C1 (stereo not given)	none
C=C(C)C(=O)Nc1cccc(C2=NOC3(C2)C[C@H](C(N)=O)N(C(=O)c2ccccc2C(=O)c2ccccc2)C3)c1 (stereo not given in full)	none
O=C(c1ccc(Br)o1)N1CCN(c2ccc3nnc(-c4ccc(F)cc4)n3n2)CC1	AHR act 47
Cc1ccccc1NC(=O)c1cc(=O)c2ccccc2o1	none
Cc1ccc(-c2cc(C(=O)NCCCn3ccnc3)no2)cc1	none
COc1ccc(C#Cc2c(C=O)n(C)c3ccccc23)cc1	AHR act 73 (no result: HSF1 inh, HSF-1 act)
CN1N=C(C(=O)N2CCc3c([nH]c4ccccc34)C2c2c(F)cccc2Cl)CCC1=O (stereo not given)	NR0B1 inh 5.3
O=c1[nH]cnc2c1c(-c1ccccc1)cn2-c1ccc(Br)cc1	none
CC1=C(C(=O)N(C)C)CC(CC(=O)NCCCN(C)C)C(=O)N1Cc1ccccc1 (stereo not given)	none (no result: HSF1 inh, HSF-1 act, AHR act)
O=C(NCC1CCCCC1)c1ccc(F)cc1Cl	NR0B1 inh 7.4
Cc1ccc(C(=O)N2CCN(C)CC2)cc1[N+](=O)[O-]	NR0B1 inh 4.6
Cc1nc2ccccc2nc1SCC(=O)c1ccccc1	AHR act 48
Cc1ccccc1S(=O)(=O)Cc1ccc(C(=O)N2CCN(c3ncccn3)CC2)o1	none
O=C(/C=C/c1nc2ccccc2s1)N1CCCCCC1	HSF-1 act 75
Cc1cc(=O)oc2cc(NC(=O)c3cc([N+](=O)[O-])ccc3N3CCOCC3)ccc12	none
O=C(Nc1ccc(F)c(Cl)c1)C1CC2CCC1C2 (stereo not given)	HSF-1 act 70
Cn1nc(-c2ccc(S(N)(=O)=O)s2)cc1C(F)(F)F	none
CC1Cc2c([nH]c3ccccc23)C2c3ccccc3CN12 (stereo not given)	AHR act 57
C=CCNc1cc(C)oc(=O)c1C(=O)CC	none
Nc1c(Cl)cc(C2=NCCn3nc4cc(C(F)(F)F)ccc4c32)cc1Cl	AHR act 54
COc1ccc(NC(=S)N2CCN(c3ccccc3)CC2)c(OC)c1	none
O=C(O)Cc1sc(Nc2ccccc2)nc1-c1cccs1	NR0B1 inh 7.8
Cc1cnc(C(=O)N2CCCC(N3CCN(c4cccc(C(F)(F)F)c4)CC3)C2)cn1 (stereo not given)	none
OCCCn1c(CCNc2nc(-c3ccc(F)cc3)cs2)nc2cc(C(F)(F)F)ccc21	AHR act 51
COc1ccc(CCN(C)Cc2c(O)ccc3cc(Br)ccc23)cc1OC	HSF-1 act 204
Cc1nn(C)cc1C(=O)/C=C/c1ccc([N+](=O)[O-])cc1	HSF-1 act 61
COc1ccc2nc(NC(=O)CN3CCOCC3)sc2c1	HSF1 inh -89
CC(CCCN1CCCC1)Nc1ccnc2cc(Cl)ccc12 (stereo not given)	NR0B1 inh 7.0 (no result: HSF1 inh, HSF-1 act, AHR act)
O=C(NCc1ccccc1)c1ccc(Cl)cc1	none (no result: FXN GAA850 act, NR0B1 inh)
O=C(Cc1ccc([N+](=O)[O-])cc1)Nc1ccc(O)cc1C(=O)O	none
Cc1ccc(Sc2ncccc2C(=O)N(C)Cc2cccs2)c(C)c1	NR0B1 inh 4.6
COc1ccc(NC(=O)c2ccco2)cc1NC(=O)c1cc2ccccc2o1	AHR act 62
Cn1c(=NC(=O)c2ccccc2[N+](=O)[O-])sc2cccc(F)c21	none
Cc1ccc(NC(=O)COC(=O)c2ccc(OC(F)F)cc2)cc1S(=O)(=O)N1CCCCC1	none (no result: HSF1 inh, HSF-1 act, AHR act)
Cc1nc(SCc2nc3c(C)cccc3[nH]2)c2oc3ccccc3c2n1	none (no result: HSF1 inh, HSF-1 act)
CC(=O)Nc1ccc(/C=C2\CCc3ccccc3C2=O)cc1	none
CCOc1c(Nc2ccccc2O)c(=O)c1=O	none
O=C(O)c1cccnc1Sc1ccccc1	HSF-1 act 72
O=C(CC1CCCC1)Nc1nnc(C2CC2)s1	NR0B1 inh 4.6
COc1cc(C#Cc2c(-c3cncn3C)n(C)c3ccc(-c4ccc(OC)c(OC)c4)cc23)cc(OC)c1	AHR act 68 (no result: HSF1 inh, HSF-1 act)
CC1=NN(c2ccc(Cl)cc2)C(=O)C1C(c1cccc(O)c1)c1c(C)[nH]n(-c2ccc(Cl)cc2)c1=O (stereo not given)	AHR act 67
O=C(CN1C(=O)c2ccccc2S1(=O)=O)NCc1cccs1	none
Cc1ccc(O)c(/C=N/NC(=O)CN2CCCC2)c1	HSF1 inh -85
COc1ccc(/C=N/NC(=O)c2ccccc2OC)cc1COc1ccccc1[N+](=O)[O-]	AHR act 66
O=C1c2cccc3cccc(c23)C(=O)N1CCc1ccccc1	HSF-1 act 59, AHR act 53
